From PubChem BioAssay
697 NFkB inh: inhibitors of the PMA/ionomycin-induced NF-kB reporter in 697 B cells. 697 B-cell NF-kB luciferase reporter, 16 h. inhibition, % at 4 µM. 330,000 tested, 0.33% active. AID 435022; in the data active means inhibition above about 35%
Jurkat NFkB inh: lowers PMA/ionomycin-induced NF-kB signal in Jurkat cells | PMA/ionomycin-induced NF-kB luciferase reporter, luminescence | inhibition, % at 4 µM | 330,000 tested, 0.53% active; in the data active means inhibition above about 50%
esBAF inh: SWI/SNF esBAF complex inhibition | mouse ES cells, Bmi1-luciferase knock-in reporter, 24 h; 100% = twice the neutral-well signal | reporter increase, % at 12.5 µM | 350,000 tested, 2% active | AID 602393; in the data active means activation above about 40%;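 further: a rise in the Bmi1 reporter signal indicates esBAF inhibition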
SMARCA2 act: activators of SMARCA2 function | MG213 cells, MMTV-luciferase reporter, dexamethasone, overnight | activation, % at 9.1 µM | 370,000 tested, 1% active | AID 652017; in the data active means activation above about 7.8%
Gli-Sufu antag: Gli-Sufu pathway antagonism; Sufu-KO-LIGHT fibroblasts, Gli luciferase reporter luminescence; inhibition, % at 5 µM; 340,000 tested, 0.74% active;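 active means inhibition above about 55%, limit read from the data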
Gli antag conf: confirmation of Gli-SUFU pathway antagonists. shares compounds with Gli-Sufu antag. Sufu-KO-LIGHT cells, Gli luciferase reporter, luminescence. inhibition, % at 5 µM. 2,500 tested, 40% active;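 active means mean inhibition at 5 µM reaching about 45%, limit read from the data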
SufuKO cytotox: counter-screen for Gli-SUFU antagonists: cytotoxicity. shares compounds with Gli-Sufu antag. 2,500 tested, 32% active. cytotoxicity, % at 5 µM. Sufu-KO-LIGHT cells cytotoxicity, ATP luminescence;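 active means mean cytotoxicity at 5 µM above about 25%, limit read from the data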;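 further: cells exposed to compound overnight for roughly 16 to 18 hours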
Wnt3a cs: inhibits Wnt3a reporter, counter-screen for Gli-SUFU antagonists; shares compounds with Gli-Sufu antag; Wnt-LIGHT cells, Wnt3a-driven luciferase reporter, luminescence; inhibition, % at 6.25 µM; 2,500 tested, 20% active;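 active means mean inhibition above about 25%, limit read from the data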
Hits are given with their value; n = inactive; x = no result shown. The list is not random: actives were taken first. Their share in the collection is about 3.3%.

SMILES	697 NFkB inh	Jurkat NFkB inh	esBAF inh	SMARCA2 act	Gli-Sufu antag	Gli antag conf	SufuKO cytotox	Wnt3a cs
O=C(NC1CCCC1)c1cc(-c2ccc(F)cc2)on1	n	n	n	n	n	x	x	x
C[C@@H]1CN([C@H](C)CO)S(=O)(=O)c2ccc(C#CC(C)(C)O)cc2O[C@H]1CN(C)Cc1ccncc1	x	x	n	x	x	x	x	x
CCC(C)[C@H]1CN=C(N)N1CCc1cccc2ccccc12 (stereo not given in full)	n	n	n	n	62.4	66.5	n	n
c1ccc(C[n+]2cccc(-c3ccccc3)c2)cc1	n	n	x	n	57	57	n	n
Cc1cc(=O)n2nc(N3CCCC(C(=O)NCCCN4C(C)CCCC4C)C3)sc2n1 (stereo not given)	x	x	n	n	x	x	x	x
Cc1ccc(C)c(CN2C(=O)COc3ccc(C(=O)c4ccccc4C(=O)O)cc32)c1	n	n	n	n	n	n	n	n
O=C(C[C@@H]1CC[C@H]2[C@@H](COC[C@@H](O)CN2C(=O)Cc2ccccc2)O1)NC1CCCC1	x	x	n	x	x	x	x	x
COc1cccc(/C=C/c2ccncc2)c1OC	n	n	n	n	56	46	n	n
CC(C)NC(=O)N(C)C[C@@H]1Oc2ccc(NC(=O)Cc3cn(C)c4ccccc34)cc2CC(=O)N([C@H](C)CO)C[C@H]1C	x	x	n	x	x	x	x	x
CCCNC(=O)[C@@H]1[C@@H](CO)[C@@H]2Cn3c(ccc(-c4cccnc4)c3=O)[C@@H]2N1C(=O)c1ccccc1F	x	x	n	x	x	x	x	x
O=C(NCc1ccc(F)cc1)[C@H]1[C@H](CO)[C@H]2Cn3c(cccc3=O)[C@@H]1N2	x	x	n	x	x	x	x	x
COC(=O)[C@@H](c1ccccc1)N(C)S(=O)(=O)c1cccc(S(=O)(=O)N(C)[C@@H](C(=O)OC)c2ccccc2)c1	n	n	n	n	57	n	33	n
Brc1ccccc1/C=N/Nc1ccccn1	n	n	x	n	n	x	x	x
Cc1cc(C)c(C#N)c(SCc2ccccc2C)n1	n	n	x	n	n	x	x	x
COc1cccc(N/C=C/C(=O)c2ccc(Cl)cc2)c1	x	x	n	n	n	x	x	x
Cc1cc(C(=O)Cn2nc(C(=O)O)c3ccccc3c2=O)c(C)n1-c1cccc(C(F)(F)F)c1	n	n	n	n	n	x	x	x
COc1nc(NCCc2ccc(OC)c(OC)c2)nc(OC)n1	n	n	n	n	n	x	x	x
COc1ccc(CN(C2CCCC2)S(=O)(=O)c2ccc(-n3cnnn3)cc2)cc1	n	n	n	n	58	n	n	n
CCOC(=O)c1sc2nc(CC(=O)OC)nc(NCc3ccc(Cl)cc3)c2c1C	n	n	n	x	55	53	26	n
Cc1cnn(C(=S)NCc2ccc(Cl)cc2)c1	n	n	x	n	n	x	x	x
O=C(COC(=O)c1cc(Cl)nc2ccccc12)c1ccc(Cl)cc1	n	n	n	n	n	n	n	n
Cn1c(SCC(=O)N(Cc2ccccc2)C(C)(C)C)nc2ccccc21	n	n	n	x	58	n	n	n
COC(=O)/C(=N\Nc1ccc(Cl)cc1)Sc1nnc(-c2ccc(OC)cc2)n1C	n	n	x	n	80	n	n	n
COc1ccc(-n2nc3c(N4CCC(C(=O)NC5CCCCC5)CC4)nnc(C)c3c2C)cc1	n	n	n	x	91	n	n	n
Cc1cc(OCCCn2cnc3ccccc3c2=O)ccc1[N+](=O)[O-]	n	n	x	n	n	x	x	x
SMILES	697 NFkB inh	Jurkat NFkB inh	esBAF inh	SMARCA2 act	Gli-Sufu antag	Gli antag conf	SufuKO cytotox	Wnt3a cs
Nc1ccc(O)cc1C(=O)OCC(=O)c1ccc(C2CCCCC2)cc1	x	x	x	n	65.8	66.4	32.6	29.3
O=C(O)CCCN1C(=O)C2C3C=CC(C2C1=O)C1C(=O)N(CCCC(=O)O)C(=O)C31 (stereo not given)	n	n	n	n	n	x	x	x
COc1ccc2oc(=N)c(C(=O)Nc3ccccc3)cc2c1	n	n	n	n	n	x	x	x
CC(=O)Nc1ccc(NC(=O)c2ccc(CN3CCc4ccccc4C3)cc2)cc1	n	n	n	n	n	x	x	x
Cc1ccc(-c2nnc(NC(=O)c3ccco3)o2)c(C)c1	n	n	n	n	73	n	n	n
O=C(O)c1ccccc1C(=O)NCc1cccnc1	n	n	n	n	n	x	x	x
Cc1ccc(-c2cn(-c3ccc(OC(F)F)cc3)c3[n+]2CCCCC3)cc1	n	n	n	n	83	86	41	n
C[C@H]1CN([C@@H](C)CO)S(=O)(=O)c2ccc(-c3ccc(C(=O)N(C)C)cc3)cc2O[C@@H]1CN(C)C(=O)Nc1ccccc1F	x	x	n	x	x	x	x	x
COc1ccccc1N=C(C)C1=C(O)CSC1=O	n	n	n	n	n	x	x	x
C[C@@H]1CCCCO[C@H](CN(C)S(C)(=O)=O)[C@H](C)CN([C@@H](C)CO)C(=O)c2cc(NC(=O)Nc3ccc(F)cc3)ccc2O1	x	x	n	x	x	x	x	x
Cc1noc(C)c1NC(=O)Nc1ccc2c(c1)C(=O)N([C@H](C)CO)C[C@H](C)[C@H](CN(C)C(=O)c1ccccc1)OCCCC[C@H](C)O2	x	x	n	x	x	x	x	x
C[C@@H]1CN([C@@H](C)CO)C(=O)Cc2cc(NC(=O)Nc3cccc4ccccc34)ccc2O[C@H]1CN(C)Cc1ccc2c(c1)OCO2	x	x	n	x	x	x	x	x
CCOc1ccccc1NC(=O)COC(=O)c1c(CC)noc1C	n	n	x	n	66.9	n	n	n
COCC(=O)Nc1ccc2c(c1)OC[C@H](C)N(C(=O)NC(C)C)C[C@H](C)[C@H](OC)CN(C)C2=O	x	x	n	x	x	x	x	x
COc1ccc(CNC(=O)C2CCN(S(=O)(=O)N3CCC4(CC3)OCCO4)CC2)c(OC)c1	n	n	x	n	99	n	n	n
Cc1cc(Cl)c(S(=O)(=O)N2CCCC2)cc1OCC(=O)NC1CCCCC1	n	n	n	n	n	x	x	x
O=C(Nc1ccc2c(c1)OCCO2)c1cccc(Cl)c1	n	n	n	n	n	x	x	x
CC(=O)Nc1ccc2nc(NC(=O)CCc3ccccc3)sc2c1	n	n	n	n	n	x	x	x
CC(=O)NC(Cc1ccccc1C)C(=O)NC1CCN(C(=O)NCc2ccccc2)CC1 (stereo not given)	n	n	n	n	58.4	n	n	n
CN1CCc2c(sc3c2C(=O)NC(c2ccco2)N3)C1 (stereo not given)	n	n	n	n	n	x	x	x
CNc1cc(C)nc(-n2nc(C)cc2C)n1	n	n	n	n	n	x	x	x
O=C(NC(=S)Nc1nc2ccccc2s1)c1cccs1	n	n	n	n	n	x	x	x
O=C1CCCN1CN1CCCCC1	n	n	n	n	99	n	n	n
CCOC(=O)N1CCC(NC(=O)C2CCCN(Cc3nc(-c4cccc(Cl)c4)oc3C)C2)CC1 (stereo not given)	n	n	n	n	n	60	34	n
